# Test results as given in PubChem BioAssay (EPA / NIEHS).
# Values joined by “and” are separate entries in the source; they are usually repeats but may differ in a detail not shown here. Equal entries are not always repeated. The source holds several records for some structures; these can differ, active in one and inactive in another. Active and inactive are the calls of the source. Rule for the calls: active = hit-call score of the fitted dose curve at least 0.9, where 1 is the maximum; inconclusive = response in the unintended direction; inactive = score below 0.9.
# System: Thyroperoxidase (TPO), gene 54314
# Assay: CCTE_Simmons_AUR_rTPO: CCTE's Amplex UltraRed Assay for Thyroperoxidase (TPO) Inhibition, Simmons Lab (AID 2283662);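 for AC50: potency for loss of signal meaning inhibition of peroxidase activity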
# Summary of the method: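 Endpoint is decreased Amplex UltraRed fluorescence after a 30-min, 37C reaction of rat thyroid microsomes with 300 uM H2O2. Eight test concentrations (5 nM–87.5 uM final) in 0.5% DMSO, three biological replicates each.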
SMILES,AC50,outcome
CC(C)(C)CC(C)(C)c1ccc(O)cc1,11.6 µM (active),
NNC(=S)NN,0.205 µM (active),
O=C(O)C(F)(F)C(F)(F)C(F)(F)C(F)(F)C(F)(F)C(F)(F)F,16.5 µM (active),inactive
CCOC(=O)Nc1cccc(OC(=O)Nc2ccccc2)c1,1.38 µM (active),
Clc1ccc(COC(Cn2ccnc2)c2ccc(Cl)cc2Cl)cc1 (stereo not given),43.8 µM (active),
CCCCCCCCSC(=O)Oc1cc(Cl)nnc1-c1ccccc1,43.8 µM (active),
Cc1ccccc1N,2.19 µM (active) and 2.51 µM (active),
COP(=O)(OC)O/C(=C\Cl)c1cc(Cl)c(Cl)cc1Cl,48.3 µM (active),
Cc1ccc2ccccc2c1C,34.3 µM (active),
CC(C)c1cccc(C(C)C)c1O,10.3 µM (active),
CCC(C)(C)c1ccc(O)c(C(C)(C)CC)c1,4.15 µM (active),
Cc1ccc(N)cc1Cl,0.0109 µM (active),
CCOP(=S)(OCC)SCSP(=S)(OCC)OCC,9.6 µM (active),
CCC1(c2ccc(N)cc2)CCC(=O)NC1=O (stereo not given),0.935 µM (active),
OCc1ccco1,28.5 µM (active),
Oc1cccc2cccnc12,18.4 µM (active) and 15.9 µM (active),
CCOP(=S)(OCC)Oc1nc(Cl)c(Cl)cc1Cl,10.4 µM (active),
O=C(Nc1ccc2[nH]ccc2c1)c1cc2cc(F)ccc2n1Cc1cccc(F)c1,1.62 µM (active),
COP(=S)(OC)Oc1ccc(Sc2ccc(OP(=S)(OC)OC)cc2)cc1,11.6 µM (active),
CCCCCCCCc1ccc(O)cc1,6.82 µM (active),
CC1(C)Cc2cccc(O)c2O1,12.2 µM (active),
CC12CC1(C)C(=O)N(c1cc(Cl)cc(Cl)c1)C2=O (stereo not given),,inactive
CC(C)(C)c1cc(O)ccc1O,1.84 µM (active) [middle of 5 runs],
C[C@H]1CCCC(=O)CCC/C=C/c2cc(O)cc(O)c2C(=O)O1,3.47 µM (active),
O=C(O)C(Cl)(Cl)Cl,,inactive
Clc1ccc(C2(Cn3cncn3)CC(Br)CO2)c(Cl)c1 (stereo not given),,inactive
CC(C)(c1ccc(OCC2CO2)cc1)c1ccc(OCC2CO2)cc1 (stereo not given),43.5 µM (active),
CC1(C)CCC(Cc2ccc(Cl)cc2)C1(O)Cn1cncn1 (stereo not given),,inactive
CC(C)(c1ccccc1)c1ccc(O)c(C(C)(C)c2ccccc2)c1,19.6 µM (active),
